Assay outcomes deposited in PubChem BioAssay by National Center for Advancing Translational Sciences (NCATS).
Most compounds without a hit are left out; they make up all but 11% or so of the library.
VACV mCherry inh: inhibitors of vaccinia virus infection (mCherry reporter signal); Potency, µM (highest dose often 36.5 µM), hits mostly inhibitors; AID 720579; Vaccinia virus mCherry reporter infection, fluorescence; hit rate 0.63% among 310,000; calls by dose curve; tested in A549 cells; further: nearly all actives have a fitted effect of over 35% in size
HCV inhibitor: blocks hepatitis C virus. Huh7.5.1 HCVcc-Cre infection, luciferase reporter, 44 h. Potency, µM (series often up to 41.8 µM), actives largely listed as inhibitors. hit rate 3.4% among 340,000
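Reporter virus HCVcc-Cre (~0.5 moi) infects cells exposed to compound; seeding density 1,000 cells/well with 4 h settling beforehand. Luminescence, 15 sec read, taken 44 h post-infection following a 15 min RT substrate incubation.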
VACV Venus inh: inhibitors of vaccinia virus (Venus reporter). Vaccinia virus Venus reporter expression, fluorescence. Potency, µM (titrated, usually from 36.5 µM), actives largely listed as inhibitors. hit rate 0.46% among 330,000. AID 720580; calls by dose curve; tested in A549 cells; further: nearly all actives have a fitted effect of over 30% in size
Pf growth 96h: inhibits malaria parasite growth, 96 h; Potency, µM (top dose mostly 28.7 µM), most hits filed as inhibitors; P. falciparum luciferase reporter growth, 96 h; AID 504834; hit rate 6.9% among 320,000
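Parasite growth measured via integrated firefly luciferase reporter in P. falciparum. Infected erythrocytes at 2% hematocrit, 0.05% parasitemia final were treated 96 hours at 37 C under 5% CO2, and luminescence was read.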
Pf growth 48h: P. falciparum growth inhibition at 48 hours (one generation); hit rate 5.9% among 310,000; P. falciparum luciferase growth in erythrocytes, 48 h; AID 504832; Potency, µM (doses to about 28.7 µM), most hits filed as inhibitors
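Growth was read as firefly luciferase luminescence after a 48 h, 37 C, 5% CO2 exposure of compounds to reporter-bearing P. falciparum cultures (0.1% parasitemia, 2% hematocrit final) in Albumax-supplemented RPMI 1640.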
NS1 function inh: influenza NS1 inhibition. hit rate 0.4% among 270,000. Potency, µM (top dose mostly 46.1 µM); calls by dose curve; further: actives are rising curves; nearly all actives have a fitted effect of over 50% in size
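Compounds were scored for reversing the slow growth caused by influenza A NS1 in S. cerevisiae, measured by optical density at 600 nm. Assay medium contained 2% galactose at pH 6.0; NS1-free yeast of the same strain were the positive control.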
Hits are given with their value; n = inactive; u = inconclusive; x = no result shown; [ ] = dose if it differs, or a comment. Unless noted, the call rests on the fitted dose curve; in most records, active means well fitted inhibition curve with a large enough effect; inconclusive means small, poorly fitted or top-dose-only effect, or another doubt; inactive means no such curve, though single readings can be large or run the other way.

SMILES	VACV mCherry inh	HCV inhibitor	VACV Venus inh	Pf growth 96h	Pf growth 48h	NS1 function inh
Cc1cccn2c(=O)c(/C=C3\SC(=S)NC3=O)c(NCCCN3CCOCC3)nc12	x	n	x	u	13µM	n
CCc1ccc(-c2cn3c(n2)SCC3)cc1	u	n	n	n	n	n
CCOC(=O)[C@H]1[C@H]2COc3ccc(OC)cc3[C@@H]2N2C(=O)c3cc(OC)ccc3NC(=O)[C@@]12C	n	n	n	u	10.4µM	x
CCOC(=O)c1c(NC(=O)CSc2ncccn2)sc(C(=O)NC)c1C	n	u	n	u	u	x
CCc1ccc2[nH]c(=O)c(C3C(C#N)=C(N)Oc4c3ccc3cccnc43)cc2c1 (configuration not stated)	x	11.2µM	x	u	u	n
C(=C\c1ccccc1)/CSc1ccccn1	n	n	n	n	n	x
Cc1cccc(-c2c3c(=O)n(C)c(=O)n(C)c3cn2C(C)(C)C)c1	n	x	n	u	n	n
COc1ccc(N(C(C)C(=O)Nc2ccc(S(=O)(=O)N3CCCCC3)cc2)S(C)(=O)=O)cc1 (configuration not stated)	n	u	n	n	n	n
CNC(=O)CSc1nccn1Cc1ccc(Cl)cc1	n	n	n	n	u	x
COc1ccc(Nc2nc(Nc3ccc(OC)cc3)nc(SC3=NCCS3)n2)cc1	n	u	u	12µM	x	n
COc1ccccc1-c1oc2ccccc2c1C#CCCO	n	14.1µM	n	u	n	x
NC(=O)c1ccc(N=Nc2c(O)c3ccccc3[nH]c2=O)cc1	x	x	x	1.5µM	2.6µM	n
COc1cccc(/C=N/NC(=O)COc2cccc3cccnc23)c1O	12.6µM	u	n	n	u	x
Cc1cc(C)cc(OCCOCCn2c(-c3ccc(Cl)cc3)nc3ccccc3c2=O)c1	n	x	n	x	x	x
O=C(Oc1ccccc1N1C(=O)C2CC=CCC2C1=O)c1ccc(Br)cc1 (configuration not stated)	n	n	n	n	n	n
O=c1[nH][nH]c(-c2ccccc2)c1C=Nc1ccc(F)cc1F	x	n	x	n	n	x
COc1ccc(C(=O)Nc2cccc(NC(=O)c3ccc(OC)c(OC)c3)n2)cc1OC	x	u	x	n	10µM	n
Cn1cccc1/C=N/N1CCN(Cc2ccccc2Cl)CC1	n	0.32µM	n	n	n	n
CCN(CC)CCNC(=O)c1ccc(NC(=O)c2cccc(S(=O)(=O)N3c4ccccc4CC3C)c2)cc1 (configuration not stated)	x	11µM	x	n	n	n
CCn1c2ccccc2c2cc(NC(=O)CCCN3C(=O)CCC3=O)ccc21	x	3.5µM	n	u	n	n
O=C(O)c1cccc(NC(=O)c2ccc(S(=O)(=O)c3ccccc3)cc2)c1	n	n	n	11.7µM	n	n
COCCNC(=O)CN(C(=O)CCC(=O)Nc1ccccn1)c1ccc(C)c(C)c1	n	n	n	9.28µM	n	n
O=c1ccc2cc3ccoc3c(O)c2o1	n	1µM	n	x	x	x
Cc1cc2c(c(=O)n1Cc1ccccc1)C1O[C@](c3ccsc3)(Cc3ccccc31)O2	x	x	x	u	1.2µM	n
COc1ccc(Nc2nc(Cl)nc(NCCO)n2)cc1	n	n	n	n	n	n
SMILES	VACV mCherry inh	HCV inhibitor	VACV Venus inh	Pf growth 96h	Pf growth 48h	NS1 function inh
COc1ccc(Cc2nn3c(-c4ccccc4Br)nnc3s2)cc1	n	u	n	u	u	n
COC(=O)n1c(=O)oc2ccc(S(=O)(=O)N3CCCCC3)cc21	n	n	n	n	n	n
Cc1nn2c(COc3ccc(NC(=O)c4ccccc4)cc3)nnc2c2ccccc12	n	u	n	6.57µM	u	n
O=C1Nc2ccccc2S/C1=C/c1cccs1	n	6.31µM	u	n	n	n
O=C1c2ccccc2NC(c2cccc([N+](=O)[O-])c2)N1O (configuration not stated)	x	u	x	8.28µM	u	n
Cc1nc2c(C(=O)NCc3ccccc3Cl)c[nH]n2c(=O)c1Cl	n	n	n	n	n	n
O=S(=O)(c1ccc(F)c(F)c1F)N1CCN(C(=S)NCc2ccccc2)CC1	n	n	n	u	u	n
O=C(N/N=C/c1ccccn1)c1ccncc1	n	n	n	n	n	n
CCOc1ccc(/C=N/n2cnnc2)cc1	x	n	x	x	n	n
CC(C)Oc1cccc(C(=O)C2CCCN(C(=O)c3ccoc3)C2)c1 (configuration not stated)	n	n	n	n	n	n
O=C(NCc1ccc2c(c1)OCO2)c1ccc2c(c1)N(Cc1c(F)cccc1Cl)C(=O)CS2	n	u	n	n	12µM	u
CC(C)CC(c1nnnn1C1CCCC1)N1CCN(c2ccccc2F)CC1 (configuration not stated)	x	u	u	n	n	n
CC(=O)Nc1ccc(C(=O)Nc2ccc3c(c2)OCO3)cc1	x	n	x	2.33µM	n	n
CCOC(=O)C1(c2ccccc2)SC(C(=O)OCC)(c2ccccc2)S1 (configuration not stated)	n	x	n	x	x	x
O=C(O)C1(Nc2ccc(Br)cc2)CCCC1	n	n	n	x	x	x
Ic1ccccc1CN[C@@H]1C2CCN(CC2)[C@@H]1C(c1ccccc1)c1ccccc1	u	u	u	2.94µM	2.62µM	x
c1ccc2c(c1)ncn2CCCOc1ccc2c(c1)CCC2	x	u	x	13.1µM	x	n
CCc1cc(C(=O)OC)c(NC(=O)CC2SC(N)=NC2=O)s1 (configuration not stated)	n	n	n	n	n	n
COc1ccc(C(=O)Nc2sc3c(c2C(=O)O)CC(C)(C)OC3)cc1	n	n	n	n	n	n
O=C(NCCc1ccc(Cl)cc1)C1CC(=O)N(CCc2ccccc2)C1 (configuration not stated)	x	n	x	4.1µM	n	n
CCOC(=O)c1c(NC(=O)CSc2nc3ccc(OC)cc3[nH]2)sc2c1CC(C)(C)NC2(C)C	u	u	u	5.86µM	u	x
COc1cccc(-c2nc(CS(=O)(=O)CC(=O)NCc3ccccc3)c(C)o2)c1	n	u	n	n	n	n
Cc1ccc([N+](=O)[O-])cc1-c1ccc(/C=C(\C#N)c2[nH]nc(N)c2C#N)o1	10µM	u	u	n	u	u
COCCOC(=O)C1=C(C)OC(N)=C(C(=O)OC)C12C(=O)Nc1ccccc12 (configuration not stated)	x	n	x	n	n	n
COc1ccc(NC(=O)Nc2cc(C)ccn2)cc1	n	n	n	x	x	n
Cn1c(=O)c(=O)n(C)c2cc(N3CCCC3)c(NC(=O)c3ccccc3F)cc21	n	x	n	x	x	x
CC(=O)NCc1cc(-c2ccc(Cl)cc2)no1	n	u	n	n[1.15 µM]	n	n
CCOC(=O)C1=C(C)NC(C)=C(C(=O)OCC)C1c1ccc(OC)c(OC)c1	n	x	n	x	x	x
